Laboratory results from PubChem BioAssay (Tox21).
Records with an inconclusive call do not appear. Activity calls are given as the source filed them. Unless noted, calls follow the shape of the full dose curve.

Key:
[1] = Nuclear factor erythroid 2-related factor 2/antioxidant responsive element (Nrf2/ARE) small molecule agonists: qHTS cell viability counter screen in human keratinocytes (AID 1919968; active = well fitted curve in the direction sought with a large enough effect in the repeat runs; an effect the other way counts as inactive or inconclusive; also: nearly all actives have a fitted effect of over 55% in size)
Outline: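 In human HaCaT keratinocytes stably expressing an ARE-driven luciferase, compound exposure lasted 23 h at 37 C under 5% CO2. Viable cells are quantified with a protease-based fluorogenic reagent (CellTiter-Fluor) read 1 h after addition.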

[2] = Nuclear factor erythroid 2-related factor 2/antioxidant responsive element (Nrf2/ARE) small molecule agonists: luciferase reporter gene qHTS assay in human keratinocytes (AID 1919969); also: nearly all actives have a fitted effect of over 35% in size
[3] = biological target: Gonadotropin-releasing hormone receptor (Homo sapiens) (UniProt P30968); test: Human gonadotropin-releasing hormone receptor (GnRHR) small molecule agonists, calcium flux assay in GnRHR-HEK293 cells (AID 1920063); also: nearly all actives have a fitted effect of over 35% in size
Chain of Gonadotropin-releasing hormone receptor (Homo sapiens) (P30968 whole entry, looked up): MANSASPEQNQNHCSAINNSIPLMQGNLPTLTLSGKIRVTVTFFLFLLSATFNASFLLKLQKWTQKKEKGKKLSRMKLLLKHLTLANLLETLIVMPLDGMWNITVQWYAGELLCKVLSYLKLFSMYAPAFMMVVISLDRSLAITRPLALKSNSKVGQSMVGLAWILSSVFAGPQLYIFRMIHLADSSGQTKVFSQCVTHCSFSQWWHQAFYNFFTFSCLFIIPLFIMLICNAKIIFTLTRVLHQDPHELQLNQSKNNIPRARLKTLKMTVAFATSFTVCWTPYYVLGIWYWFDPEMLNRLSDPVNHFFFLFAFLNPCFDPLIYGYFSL
Outline: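 Intracellular calcium rise is the read-out: engineered human GnRHR HEK293 cells, dye-loaded, are exposed to DMSO-dissolved compounds and fluorescence at Ex/Em 480/540 is tracked for 3 min.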

[4] = biological target: KiSS-1 receptor (Homo sapiens) (UniProt Q969F8); test: Human kisspeptin (KISS1R) small molecule agonists, calcium flux assay in KISS1R-HEK293 cells (AID 1920064; active = well fitted curve in the direction sought with a large enough effect in the repeat runs; an effect the other way counts as inactive or inconclusive)
Chain of KiSS-1 receptor (Homo sapiens) (Q969F8 whole entry, looked up): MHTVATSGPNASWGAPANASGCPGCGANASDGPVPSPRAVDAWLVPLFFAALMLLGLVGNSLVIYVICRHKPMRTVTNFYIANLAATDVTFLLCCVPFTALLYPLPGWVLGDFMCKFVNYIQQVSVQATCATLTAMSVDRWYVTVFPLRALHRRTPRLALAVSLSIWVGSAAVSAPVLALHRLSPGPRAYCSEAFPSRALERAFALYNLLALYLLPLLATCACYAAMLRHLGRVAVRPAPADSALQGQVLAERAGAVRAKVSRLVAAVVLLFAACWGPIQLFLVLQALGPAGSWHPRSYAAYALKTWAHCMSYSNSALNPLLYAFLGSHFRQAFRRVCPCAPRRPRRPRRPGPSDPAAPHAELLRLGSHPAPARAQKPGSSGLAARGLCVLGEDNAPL
Outline: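 Concentration-response testing used 15 concentrations in triplicate on human KISS1R-expressing HEK293 cells. Calcium-dependent fluorescence (Ex/Em 480/540) was followed kinetically for 3 min after compound transfer.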

[5] = G protein-coupled receptor (GPCR) small molecule agonists, calcium flux assay: HEK293 wild type cell line counter screen (AID 1920065)
Outline: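 Fluorescence intensity signals activation. After overnight (18 h) culture and a 1 h calcium dye load at 37 C, compounds are added by pin tool and the plate read at 480/540 nm for 3 min in 1 s steps.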

[6] = p53 small molecule agonists, cell-based qHTS assay with human liver microsomes (AID 1963577);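 also: p53 response element beta-lactamase reporter cells with liver microsomes plus NADPH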
Outline: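 With metabolic activation: human liver microsomes (0.5 mg/mL final) plus NADPH (0.5 mg/mL final) added alongside compounds to p53RE-bla cells; 16 h 37 C exposure; beta-lactamase read by LiveBLAzer fluorescence.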

[7] = p53 small molecule agonists, cell-based qHTS assay with rat liver microsomes (AID 1963578)
Outline: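 Metabolic activation by rat liver microsomes and NADPH, each 0.5 mg/mL final, added right after compounds to p53RE-bla reporter cells (4,000/well, plated 5 h earlier). 16 h at 37 C, then LiveBLAzer substrate for 2 h at room temperature in the dark; fluorescence read-out.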

[8] = p53 small molecule agonists, cell-based qHTS assay with human liver microsomes: qHTS cell viability counter screen (AID 1963579); also: nearly all actives have a fitted effect of over 45% in size
Outline: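 Metabolic activation used human liver microsomes and NADPH, both 0.5 mg/mL final, over 16 hours at 37 C on p53RE-bla cells (4,000/well). Cytotoxicity measured by CellTiter-Glo luminescence, 30 min at room temperature.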

[9] = p53 small molecule agonists, cell-based qHTS assay with rat liver microsomes: qHTS cell viability counter screen (AID 1963580); also: nearly all actives have a fitted effect of over 45% in size
Outline: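 After the beta-lactamase ratio was read, CellTiter-Glo was added to the same wells and luminescence measured at 30 min; cells had been treated 16 h at 37 C with compounds, rat liver microsomes and NADPH (0.5 mg/mL final each).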

[10] = p53 small molecule agonists, cell-based qHTS assay: qHTS cell viability counter screen (AID 1963581); also: nearly all actives have a fitted effect of over 45% in size
Outline: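 Luminescence from CellTiter-Glo, reflecting ATP content, serves as the cytotoxicity measure; it is taken after the 2 h reporter substrate step in HCT-116 p53RE-bla cells dosed for 16 h at 37 C.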

[11] = p53 small molecule agonists, cell-based qHTS assay (AID 1963582; active = well fitted activation curve with a large enough effect in the signal ratio in the repeat runs, not every such curve was filed as active; the % refers to the signal ratio)
Outline: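 After plating, p53RE-bla cells sat 5 h in the incubator; compounds or DMSO vehicle were pinned in; a 16 h incubation at 37 C followed; FRET substrate was added and, 2 h later at RT, fluorescence was measured.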

[12] = biological target: 5-hydroxytryptamine receptor 2A (Homo sapiens) (UniProt P28223); test: 5-hydroxytryptamine receptor 2A (HTR2A) small molecule antagonists, cell-based qHTS assay (AID 1963586); also: nearly all actives have a fitted effect of over 45% in size
Chain of 5-hydroxytryptamine receptor 2A (Homo sapiens) (P28223 whole entry, looked up): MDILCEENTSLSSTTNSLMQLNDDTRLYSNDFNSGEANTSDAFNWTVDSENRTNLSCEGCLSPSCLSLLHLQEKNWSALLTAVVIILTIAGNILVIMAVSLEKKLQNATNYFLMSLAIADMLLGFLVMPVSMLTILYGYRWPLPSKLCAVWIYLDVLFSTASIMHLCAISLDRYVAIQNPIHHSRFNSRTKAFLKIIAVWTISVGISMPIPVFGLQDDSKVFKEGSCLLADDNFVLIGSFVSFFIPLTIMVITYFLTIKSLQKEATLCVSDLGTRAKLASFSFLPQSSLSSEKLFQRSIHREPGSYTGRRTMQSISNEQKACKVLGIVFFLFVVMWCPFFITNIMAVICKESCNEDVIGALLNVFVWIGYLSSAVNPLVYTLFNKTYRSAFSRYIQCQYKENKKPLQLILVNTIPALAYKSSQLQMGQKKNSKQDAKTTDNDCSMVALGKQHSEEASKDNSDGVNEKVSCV
Outline: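 CHO cells stably expressing human HTR2A were plated for 18 h at 37 C, then loaded with calcium dye for 1 h. Compounds were preincubated 5 min at room temperature before DOI (4 nM solution) was added. Kinetic fluorescence was read for 3 min.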

[13] = biological target: 5-hydroxytryptamine receptor 2A (Homo sapiens) (UniProt P28223); test: 5-hydroxytryptamine receptor 2A (HTR2A) small molecule agonists, cell-based qHTS assay (AID 1963587); also: nearly all actives have a fitted effect of over 30% in size
Outline: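 CHO cells stably expressing human HTR2A, plated 18 h, loaded with calcium dye 1 h at 37 C. Agonist mode: compounds added and intracellular calcium fluorescence recorded kinetically for 2 min at 1 sec intervals.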

[14] = biological target: Muscarinic acetylcholine receptor M1 (Homo sapiens) (UniProt P11229); test: Cholinergic receptor muscarinic 1 (CHRM1) small molecule antagonists, cell-based qHTS assay (AID 1963588); also: nearly all actives have a fitted effect of over 40% in size
Chain of Muscarinic acetylcholine receptor M1 (Homo sapiens) (P11229 whole entry, looked up): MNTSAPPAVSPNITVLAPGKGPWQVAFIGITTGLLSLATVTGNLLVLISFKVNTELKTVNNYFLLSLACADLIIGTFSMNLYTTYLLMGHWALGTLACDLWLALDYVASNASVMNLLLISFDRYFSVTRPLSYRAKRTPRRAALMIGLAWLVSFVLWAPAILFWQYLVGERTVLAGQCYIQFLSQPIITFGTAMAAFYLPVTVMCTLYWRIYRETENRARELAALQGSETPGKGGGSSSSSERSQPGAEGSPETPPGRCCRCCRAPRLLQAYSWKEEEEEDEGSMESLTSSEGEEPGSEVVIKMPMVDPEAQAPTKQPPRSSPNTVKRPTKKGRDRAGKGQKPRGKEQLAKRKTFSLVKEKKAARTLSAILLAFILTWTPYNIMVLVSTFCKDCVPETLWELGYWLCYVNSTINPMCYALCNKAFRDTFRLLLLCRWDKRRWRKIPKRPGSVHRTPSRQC
Outline: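 Compounds were tested at 15 concentrations in three independent runs. Dye-loaded CHRM1-CHO cells were exposed 5 min at room temperature before stimulation by acetylcholine added at 50nM. Intracellular calcium was read kinetically on FDSS for 3 min.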

[15] = biological target: Muscarinic acetylcholine receptor M1 (Homo sapiens) (UniProt P11229); test: Cholinergic receptor muscarinic 1 (CHRM1) small molecule agonists, cell-based qHTS assay (AID 1963589); also: nearly all actives have a fitted effect of over 35% in size
Outline: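 Fluorescent calcium dye reports M1 activation in stably transfected CHO cells. Compounds, 15 concentrations, added after 1 h dye loading at 37 C; kinetic reading at 1 sec intervals.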

[16] = cAMP Responsive Elements (CRE) small molecule agonists, cell-based qHTS assay (AID 1963590)
Outline: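 Compound exposure lasted 3 h at 37 C/5% CO2 in CRE-bla HEK 293T cells grown in assay medium with 10% dialyzed FBS and 25 mM HEPES. Reporter signal came from LiveBLAzer B/G FRET substrate, 2 h, room temperature.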

[17] = cAMP Responsive Elements (CRE) small molecule antagonists, cell-based qHTS assay (AID 1963591; active = well fitted inhibition curve with a large enough effect in the signal ratio in the repeat runs, not every such curve was filed as active; the % refers to the signal ratio)
Outline: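 Stimulation used NKH477 at a final 0.25 uM for 3 h in compound-treated CRE-bla HEK293T cells, seeded 18 h beforehand. Reporter activity was measured with LiveBLAzer B/G FRET substrate after 2 h at room temperature.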

[18] = biological target: Beta-2 adrenergic receptor (Homo sapiens) (UniProt P07550); test: Adrenergic beta2 receptor (ADRB2) small molecule antagonists, cell-based qHTS assay (AID 1963592); also: series mostly up to about 92 µM; nearly all actives have a fitted effect of over 50% in size
Chain of Beta-2 adrenergic receptor (Homo sapiens) (P07550 whole entry, looked up): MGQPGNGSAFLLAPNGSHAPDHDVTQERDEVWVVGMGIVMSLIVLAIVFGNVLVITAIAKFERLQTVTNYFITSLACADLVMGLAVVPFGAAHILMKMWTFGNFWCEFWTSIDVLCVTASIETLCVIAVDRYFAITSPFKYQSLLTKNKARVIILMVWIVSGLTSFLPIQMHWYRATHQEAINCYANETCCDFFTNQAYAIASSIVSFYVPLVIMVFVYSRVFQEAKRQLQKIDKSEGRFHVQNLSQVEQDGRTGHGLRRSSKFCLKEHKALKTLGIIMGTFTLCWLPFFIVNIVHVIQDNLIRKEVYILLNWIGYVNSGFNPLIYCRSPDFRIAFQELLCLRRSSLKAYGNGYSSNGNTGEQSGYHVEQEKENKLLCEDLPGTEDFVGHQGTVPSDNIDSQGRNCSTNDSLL
Outline: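 Assay format: CHO-ADRB2 cells, 18-20hr seeding at 37C/5% CO2, then compound plus 1nM isoproterenol agonist mix for 0.5hr RT. Homogeneous time-resolved fluorescence cAMP detection after 1hr, expressed as 665/615 nm ratio.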

[19] = biological target: D(2) dopamine receptor (Homo sapiens) (UniProt P14416); test: Dopamine D2 receptor (DRD2) small molecule agonists, cell-based qHTS assay (AID 1963594); also: nearly all actives have a fitted effect of over 35% in size
Chain of D(2) dopamine receptor (Homo sapiens) (P14416 whole entry, looked up): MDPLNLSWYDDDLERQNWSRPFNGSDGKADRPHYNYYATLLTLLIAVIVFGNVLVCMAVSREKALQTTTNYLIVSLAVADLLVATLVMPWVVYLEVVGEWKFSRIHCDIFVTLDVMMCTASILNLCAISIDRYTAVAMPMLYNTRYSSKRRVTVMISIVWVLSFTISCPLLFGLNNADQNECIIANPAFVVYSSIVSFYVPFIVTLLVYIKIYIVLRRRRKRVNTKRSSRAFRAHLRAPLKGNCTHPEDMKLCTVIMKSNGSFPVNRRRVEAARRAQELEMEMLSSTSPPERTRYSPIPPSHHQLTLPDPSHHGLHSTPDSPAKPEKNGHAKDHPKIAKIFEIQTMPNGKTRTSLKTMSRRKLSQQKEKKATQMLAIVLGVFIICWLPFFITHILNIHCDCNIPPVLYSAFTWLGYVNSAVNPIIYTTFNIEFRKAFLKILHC
Outline: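 HEK293 cells stably expressing human DRD2, pre-treated with PDE inhibitor Ro20-1724 (0.1 mM final) and compound 10 min at room temperature, then stimulated with NKH477 (200nM […]) for 30 min. cAMP read by HTRF (665/620 nm).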

[20] = biological target: D(2) dopamine receptor (Homo sapiens) (UniProt P14416); test: Dopamine D2 receptor (DRD2) small molecule antagonists, cell-based qHTS assay (AID 1963595; active = well fitted inhibition curve with a large enough effect in the signal ratio in the repeat runs, with a control signal flat; the % refers to the signal ratio)
Outline: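 Antagonist mode in DRD2-HEK293 cells: after compound addition with 0.1 mM Ro20-1724, cells received quinpirole (12 nM) and NKH477 (200 nM) for 30 min at room temperature; HTRF cAMP read after 1 h detection.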
% is scaled to controls: 0 for no effect and ±100 for the full control effect.

OCCOCCOCCOCCO
inactive: Potency [1] | Potency [2] | Potency [3] | Potency [4] | Potency [5] | Potency [6] | Potency [7] | Potency [8] | Potency [9] | Potency [10] | Potency [11] | Potency [12] | Potency [13] | Potency [14] | Potency [15] | Potency [16] | Potency [17] | Potency [18] | Potency [19] | Potency [20]

CCC(O)OC(O)CC (stereo not drawn)
inactive: Potency [1] | Potency [2] | Potency [3] | Potency [4] | Potency [5] | Potency [6] | Potency [7] | Potency [8] | Potency [9] | Potency [10] | Potency [11] | Potency [12] | Potency [13] | Potency [14] | Potency [15] | Potency [16] | Potency [17] | Potency [18] | Potency [20]

CC(C)OP(=O)(CP(=O)(OC(C)C)OC(C)C)OC(C)C
inactive: Potency [1] | Potency [2] | Potency [3] | Potency [4] | Potency [5] | Potency [6] | Potency [7] | Potency [8] | Potency [9] | Potency [10] | Potency [11] | Potency [12] | Potency [13] | Potency [14] | Potency [15] | Potency [16] | Potency [17] | Potency [18] | Potency [19] | Potency [20]

O=C(O)CCCC(=O)O
inactive: Potency [1] | Potency [2] | Potency [3] | Potency [4] | Potency [5] | Potency [6] | Potency [7] | Potency [8] | Potency [9] | Potency [10] | Potency [11] | Potency [12] | Potency [13] | Potency [14] | Potency [15] | Potency [16] | Potency [17] | Potency [18] | Potency [19] | Potency [20]

Nc1ccccc1[N+](=O)[O-]
inactive: Potency [1] | Potency [2] | Potency [3] | Potency [4] | Potency [5] | Potency [6] | Potency [7] | Potency [8] | Potency [9] | Potency [10] | Potency [11] | Potency [12] | Potency [13] | Potency [14] | Potency [15] | Potency [16] | Potency [17] | Potency [18] | Potency [19] | Potency [20]

O=C(O)CCCCC(=O)O
inactive: Potency [1] | Potency [2] | Potency [3] | Potency [4] | Potency [5] | Potency [6] | Potency [7] | Potency [8] | Potency [9] | Potency [10] | Potency [11] | Potency [12] | Potency [13] | Potency [14] | Potency [15] | Potency [16] | Potency [17] | Potency [18] | Potency [20]

CCCCCCC=O
inactive: Potency [1] | Potency [2] | Potency [3] | Potency [4] | Potency [5] | Potency [6] | Potency [7] | Potency [8] | Potency [9] | Potency [10] | Potency [11] | Potency [12] | Potency [13] | Potency [14] | Potency [15] | Potency [16] | Potency [17] | Potency [18] | Potency [20]

CC(=O)N[C@@H](CS)C(=O)O
inactive: Potency [1] | Potency [2] | Potency [3] | Potency [4] | Potency [5] | Potency [6] | Potency [7] | Potency [8] | Potency [9] | Potency [10] | Potency [11] | Potency [12] | Potency [13] | Potency [14] | Potency [15] | Potency [16] | Potency [17] | Potency [18] | Potency [20]

NCCN
inactive: Potency [1] | Potency [2] | Potency [3] | Potency [4] | Potency [5] | Potency [6] | Potency [7] | Potency [8] | Potency [9] | Potency [10] | Potency [11] | Potency [12] | Potency [13] | Potency [14] | Potency [15] | Potency [16] | Potency [17] | Potency [18] | Potency [19] | Potency [20]

Cc1c(C(N)=O)cc([N+](=O)[O-])cc1[N+](=O)[O-]
inactive: Potency [1] | Potency [2] | Potency [3] | Potency [4] | Potency [5] | Potency [6] | Potency [7] | Potency [8] | Potency [9] | Potency [10] | Potency [11] | Potency [12] | Potency [13] | Potency [14] | Potency [15] | Potency [16] | Potency [17] | Potency [18] | Potency [20]

CC(=O)CCc1ccccc1
inactive: Potency [1] | Potency [2] | Potency [3] | Potency [4] | Potency [5] | Potency [6] | Potency [7] | Potency [8] | Potency [9] | Potency [10] | Potency [11] | Potency [12] | Potency [13] | Potency [14] | Potency [15] | Potency [16] | Potency [17] | Potency [18] | Potency [20]

C=CC(=O)OCCCCCCCC(C)C
inactive: Potency [1] | Potency [2] | Potency [3] | Potency [4] | Potency [5] | Potency [6] | Potency [7] | Potency [8] | Potency [9] | Potency [10] | Potency [11] | Potency [12] | Potency [13] | Potency [14] | Potency [15] | Potency [16] | Potency [17] | Potency [18] | Potency [19] | Potency [20]

CCC[C@H](N[C@@H](C)C(=O)N1[C@H](C(=O)O)C[C@@H]2CCCC[C@@H]21)C(=O)OCC
inactive: Potency [1] | Potency [2] | Potency [3] | Potency [4] | Potency [5] | Potency [6] | Potency [7] | activity change, negative = cytotoxicity [8] -3.18% [at 13.5 µM] | Potency [9] | Potency [10] | Potency [11] | Potency [12] | Potency [13] | Potency [14] | Potency [15] | Potency [16] | Potency [17] | Potency [18] | Potency [20]

Cc1cc(C)c(O)c(C)c1
inactive: Potency [1] | Potency [2] | Potency [3] | Potency [4] | Potency [5] | Potency [6] | Potency [7] | Potency [8] | Potency [9] | Potency [10] | Potency [11] | Potency [12] | Potency [13] | Potency [14] | Potency [15] | Potency [16] | Potency [17] | Potency [18] | Potency [19] | Potency [20]

c1ccc(Oc2ccccc2)cc1
inactive: Potency [1] | Potency [2] | Potency [3] | Potency [4] | Potency [5] | Potency [6] | Potency [7] | Potency [8] | Potency [9] | Potency [10] | Potency [11] | Potency [12] | Potency [13] | Potency [14] | Potency [15] | Potency [16] | Potency [17] | Potency [18] | Potency [19] | Potency [20]
